Shown are actives, neighbours in structure and some others; about 11% of the full set was active somewhere.
NPR1 antag – antagonists of human natriuretic peptide receptor Npr1 | 76,000 compounds, 1.6% hits | HEK293 hNpr1 GloSensor cGMP, ANP-stimulated luminescence | Potency, µM (titrated, usually from 46.3 µM), usual class: inhibitors | P16066; calls by dose curve; note: nearly all actives have a fitted effect of over 60% in size
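HEK293 cells stably expressing human Npr1 and cGMP GloSensor pGS-40F, loaded 2 h with 2% GloSensor reagent, given compound 30 min at room temperature. Luminescence read before and 20 min after 0.1 nM hNppA.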
HEK293 tox – HEK 293 cell cytotoxicity; HEK 293 viability, ATP luminescence (CellTiter-Glo), 48-72 h; Potency, µM (highest dose often 115 µM), usual class: inhibitors; 94,000 compounds, 6.6% hits; AID 1345083; note: nearly all actives have a fitted effect of over 60% in size
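Luminescence from cellular ATP, measured with CellTiter-Glo, indicates HEK 293 viability. Cells plated at 250 cells/well are treated with compound for 48 or 72 hr at 37 degree Celsius before reagent addition.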
Luciferase inh – inhibitors of firefly (Photinus pyralis) luciferase | Potency, µM (series often up to 115 µM), actives largely listed as inhibitors | purified P. pyralis luciferase, luminescence, biochemical | 76,000 compounds, 2.5% hits | P08659; note: nearly all actives have a fitted effect of over 65% in size
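Purified P. pyralis luciferase (10nM final) in 50mM Tris acetate pH 7.5, 10mM Mg acetate, 0.01% Tween-20, 0.05% BSA with 10uM D-luciferin and 10uM ATP. Compounds titrated qHTS. Luminescence imaged on CCD.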
NIH3T3 tox – cytotoxic compounds in NIH 3T3 cells. Potency, µM (series often up to 96.7 µM), hits mostly inhibitors. NIH 3T3 viability, CellTiter-Glo ATP luminescence, 48-72 h. 94,000 compounds, 4.3% hits. AID 1345082; note: nearly all actives have a fitted effect of over 55% in size
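ATP-dependent luminescence (CellTiter-Glo) served as the viability signal for NIH 3T3 cells treated with compound for 48 or 72 hr at 37 °C.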
Numbers stand for hits; n = inactive; u = inconclusive; x = not tested or not shown. Unless noted, calls come from the whole dose curve; as a rule, active = well fitted curve in the direction sought with a large enough effect; inconclusive = small, poorly fitted or top-dose-only effect, or another doubt; inactive = no such curve, though single readings can be large; an effect the other way counts as inactive or inconclusive.

SMILES	NPR1 antag	HEK293 tox	Luciferase inh	NIH3T3 tox
O=C1NCCOCCCN(C(=O)Nc2ccc3c(c2)OCCO3)[C@H]2CCCC[C@@H]12	n	n	32µM	n
CNC(=O)c1ccc2nnc(-c3cccc([S+](C)(=O)[O-])c3)n2c1	x	n	x	n
O=C(C[C@@H]1CCNC[C@@H]1Cc1cc(CC2CCCCC2)on1)NC1CC1	n	n	n	u
c1ccc(CN2CC[C@H](c3nnc(-c4ccco4)o3)C2)nc1	n	n	u	n
CN1CC(=O)N(C2CCCNC2)Cc2c1ncnc2N1CCC(N)CC1 (stereo unspecified)	x	n	x	n
Cc1cc(-c2cc3c(cn2)CN(Cc2cccc(F)c2)CCN3)ccn1	n	70.8µM	15.8µM	u
O=C(NCc1ccccc1Cl)C1CCCCN1Cc1ccc(-c2ccsc2)cc1 (stereo unspecified)	x	35.5µM	x	28.2µM
CCc1noc(-c2cccn3c(CNC(=O)c4ccc5ccccc5n4)nnc23)n1	n	35.5µM	n	u
COc1ccc(CN2CCC3(CC2)Cc2ccccc2CNC3=O)cc1OC	x	n	x	n
O=C(c1ccc2nnc(CC3CC3)n2c1)N1CCOCC1	x	n	x	n
CC1(C(=O)NCc2cnccn2)CCCc2cnc(NCc3ccccc3)nc21 (stereo unspecified)	n	n	n	89µM
O=C(NCc1ccc(F)cc1)c1cc2n(n1)CC(c1ccc3c(c1)OCO3)OC2 (stereo unspecified)	n	u	n	u
OCc1cccc(-c2ccc3ncc(Nc4cccc(C(F)(F)F)c4)n3n2)c1	n	u	n	50µM
COCCC(=O)N1CCC2(CC1)CC(CCOc1ccncc1)CCO2 (stereo unspecified)	x	u	x	n
COc1cc(F)ccc1-c1ccc2c(n1)c(=O)ncn2CC1CC1	n	n	n	u
Cc1cc(=O)n(CC(=O)Nc2ccccc2C)c(-c2ccc(Cl)cc2)n1	n	u	n	35.5µM
COCCn1c(=O)c(C(=O)NCC(F)(F)F)nc2cccnc21	x	n	x	n
CC(C)CCN1CCOc2cc(C(=O)Nc3ccc4cn[nH]c4c3)ccc2C1	n	89µM	u	u
C#CCN(C)C[C@@H]1C=C(C)[C@H](Cc2nnc(-c3ccccc3F)o2)C[C@H]1C(C)C	u	79.4µM	n	79.4µM
CCC(C)NC(=O)C1CCCN1Cc1cccc(-c2ccc(C)c(Cl)c2)c1 (stereo unspecified)	x	22.4µM	x	35.5µM
COCCNC(=O)C1(C)CCc2cnc(NCc3ccccc3)nc21 (stereo unspecified)	n	n	n	89µM
O=C(CCC1CCCCC1)NC1CCN(c2ccc(=O)n(CC3CC3)n2)CC1	u	u	n	u
CCCS(=O)(=O)NC[C@@H]1C=C(C)[C@H](Cc2nnc(-c3ccccc3F)o2)C[C@H]1C(C)C	n	22.4µM	n	25.1µM
COC(=O)C1=C(C)N=C2SC=C(CC(=O)N3CCCC(C(N)=O)C3)N2C1c1cccc(Cl)c1 (stereo unspecified)	u	n	n	n
COc1ccccc1-c1ccc(C(=O)N2CCC(C(=O)NC3CCCC3)CC2)cc1	x	28µM	x	u
SMILES	NPR1 antag	HEK293 tox	Luciferase inh	NIH3T3 tox
CC(NC(=O)C1CCN(c2cc(C(F)(F)F)ncn2)CC1)c1ccccc1 (stereo unspecified)	n	n	n	u
CC1=C[C@@H](CNC(=O)CN(C)C)[C@H](C(C)C)C[C@H]1Cc1nnc(-c2ccccc2F)o1	n	u	n	31.6µM
CC1=C[C@@H](CO)[C@H](C(C)C)C[C@H]1Cc1nnc(-c2ccc(N(C)C)cc2)o1	n	u	u	89.1µM
Cc1cc(-c2cc3c(cn2)CN(CC2CCOC2)CCN3)ccn1 (stereo unspecified)	n	n	u	u
Cc1ccc(C(=O)N2CCC3(CC2)C(=NC2CCCCC2)NC(=O)N3c2cc(F)cc(F)c2)cc1	x	n	x	31.6µM
Cc1nc(CN2Cc3nc(Nc4ccc(C(F)(F)F)cc4)ccc3OCC2=O)cs1	u	u	n	u
Cc1cc(C)cc(C(=O)NC2CCCN(c3cc(-c4ccc(F)cc4)[nH]n3)C2)c1 (stereo unspecified)	n	45µM	n	u
COc1cccc(CC(=O)Nc2ccc3c(N4CCCCC4)ncnc3c2)c1	u	32µM	n	u
COCC(=O)N1CCc2cn(CC(C)C)c3cccc(c23)C1	n	79µM	n	u
COc1ccc(CNc2cc(Cl)nc3ccnn23)cc1	n	70.8µM	n	u
O=C(NCCc1ccccc1)C1CCCN(c2nccc(Nc3ccccc3F)n2)C1 (stereo unspecified)	x	u	x	22µM
O=c1c2c(n(CCOc3ccccc3)n1-c1ccccc1)CN(Cc1ccc3c(c1)CCO3)CC2	n	u	n	u
